# Calls of active or inactive are those of the source. Rule for the calls: active = hit-call score of the fitted dose curve at least 0.9, where 1 is the maximum; inactive = score below 0.9.
# Experiment: ATG_Ets_CIS: Attagene CIS-FACTORIAL HepG2 Assay for human Erythroblast Transformation Specific (ETS) (AID 2282941)
# Conditions: HepG2 ETS cis-reporter transcription, actives raise or lower the signal
# Procedure: ATG_CIS is a cell-based, multiplexed-readout assay that uses HepG2, a human liver cell line, with measurements taken at 24 hours after chemical dosing in a 24-well plate.ATG_Ets_CIS is one of 52 assay component(s) measured or calculated from the ATG_CIS assay. It is designed to make measurements of mRNA induction, a form of inducible reporter, as detected with fluorescence intensity signals by Reverse transcription polymerase chain reaction (RT-PCR) and Capillary electrophoresis technology.Data from the assay component ATG_Ets_CIS was analyzed into 1 assay endpoint. This assay endpoint, ATG_Ets_CIS, was analyzed with bidirectional fitting relative to DMSO as the negative control and baseline of activity. Using a type of inducible reporter, measures of mRNA for gain or loss-of-signal activity can be used to understand the reporter gene at the transcription factor-level as they relate to the gene ETS1. Furthermore, this assay endpoint can be referred to as a primary readout, because this assay has produced multiple assay endpoints where this one serves a reporter gene function. To generalize the intended target to other relatable targets, this assay endpoint is annotated to the dna binding intended target family, where the subfamily is winged helix-turn-helix.
# Human liver HepG2 cells are transiently transfected with multiple reporter transcription units (MRTUs) in 6-well plates using FuGene 6 reagent (Roche; 3 ml FuGene/1 mg DNA). The MRTU constructs are regulated by a cis-regulating element (promoter). […] A major difference between the CIS and TRANS system is that in CIS activities of endogenous TFs are measured, whereas the TRANS assay evaluates changes in activities of exogenous, chimeric NR-Gal4 proteins. […] At the end of 24 hour incubation, total RNA was isolated using TriZol reagent (Invitrogen). The isolated RNA is then reverse-transcribed using oligo(dT) primer and Mo-MLV reverse transcriptase (Invitrogen) with DNAse I (Ambion) treatment for 30 min. The one-tenth of the produced cDNA was amplified by PCR using Taq DNA polymerase (Invitrogen) and two reporter sequence-specific primers. The PCR products were fluorescently labeled by primer extension with 6-arboxyfluorescein (6-FAM) 5'-labeled reporter sequence-specific primer (2 min at 95 C, 20 s at 68 C and 10 min at 72 C) and these products were digested with 5U of HpaI (New England Biolabs) for 2h at 37 C. The fragments were purified using Qiaquick PCR columns (Qiagen), analyzed on an ABI 3130xL genetic analyzer (Applied Biosystems) with peak positions identified by using a set of X-rhodamine (ROX)-labeled MapMarker1000 molecular weight standards (BioVentures). The raw capillary electrophoresis data was processed using Attagraph software (Attagene).
Structure (SMILES),outcome,AC50
C=CC(=O)[O][Sn]([CH2]CCC)([CH2]CCC)[CH2]CCC,inactive,–
c1cc[c]([Sb]([c]2ccccc2)[c]2ccccc2)cc1,inactive,–
O=c1[nH]c2ccccc2n1C1CCN(CCCC(c2ccc(F)cc2)c2ccc(F)cc2)CC1,inactive,–
C=C(C)C(=O)OCC(CC)CCCC (stereo not given),inactive,–
CCCCCCCCCCCCOS(=O)(=O)O,inactive,–
Nc1ccc(Br)cc1,inactive,–
CC(C)(C)c1ccc(CCOc2ncnc3ccccc23)cc1,inactive,–
CC(C)(c1ccc(O)c(-c2ccccc2)c1)c1ccc(O)c(-c2ccccc2)c1,inactive,–
CCOC(=O)C(SP(=S)(OC)OC)c1ccccc1 (stereo not given),inactive,–
CN(N=O)C(N)=O,inactive,–
CC(F)(F)CC(F)(F)F,inactive,–
O=c1[nH]c(=O)n(Cl)c(=O)n1Cl,inactive,–
CCN(CC)C(=O)C(Cl)=C(C)OP(=O)(OC)OC,inactive,–
O=C(CCl)NCO,inactive,–
Cc1cc(Cl)ccc1OC(C)C(=O)O (stereo not given),inactive,–
O=S(=O)(c1ccc(Cl)cc1)c1cc(Cl)c(Cl)cc1Cl,inactive,–
FC(F)OCC(F)(F)C(F)(F)F,inactive,–
O=NN1CCCCCCC1,inactive,–
O=S1(=O)OC(c2cc(Br)c(O)c(Br)c2)(c2cc(Br)c(O)c(Br)c2)c2ccccc21,inactive,–
CNC(=O)O/N=C/C(C)(C)S(C)(=O)=O,inactive,–

Structure (SMILES),outcome,AC50
Cc1cc(C)cc(C)c1,inactive,–
BrCc1ccc(Br)cc1,inactive,–
O=C(O)COc1cc(Cl)c(Cl)cc1Cl,inactive,–
O=C(N[C@H]1CN2CCC1CC2)c1ccc2c(c1)OCCO2,inactive,–
CC(C)O.CC(C)O.OCCN(CCO)CCO.OCCN(CCO)CCO.[Ti],inactive,–
C[C@]12CC[C@@H](O)C[C@@H]1CC[C@@H]1[C@@H]2CC[C@]2(C)C(=O)CC[C@@H]12,inactive,–
CCCCN(CCCCO)N=O,inactive,–
Clc1ccc(C(Cl)(Cl)Cl)cn1,inactive,–
Brc1ccc(Br)cc1,inactive,–
c1csc(-c2ccc(-c3cccs3)s2)c1,inactive,–
ClCCN1CCOCC1,inactive,–
O=C(Cl)OCCOCCOC(=O)Cl,inactive,–
CCC[N+](CCC)(CCC)CCC,inactive,–
N#Cc1ccccc1Cl,inactive,–
OCC(c1ccc(Cl)cc1)c1ccc(Cl)cc1,inactive,–
CC(C)(C)c1cc([N+](=O)[O-])cc(C(C)(C)C)c1O,–,52.1 µM (active)
Cc1ccc(OP(=O)(Oc2ccc(C)cc2C)Oc2ccc(C)cc2C)c(C)c1,inactive,–
CCCCN(CCCC)C(=S)S,inactive,–
Nc1nc(=S)[nH][nH]1,inactive,–
CC(C)[C@@H](Nc1ccc(C(F)(F)F)cc1Cl)C(=O)OC(C#N)c1cccc(Oc2ccccc2)c1 (stereo not given in full),inactive,–

# Reference: PubChem BioAssay (EPA / NIEHS)
